# Shown are actives, neighbours in structure and some others; about 18% of the full set was active somewhere.
# DT40 TDP1 CPT: qHTS for Inhibitors of human tyrosyl-DNA phosphodiesterase 1 (TDP1): qHTS in cells in presence of CPT. 12% of 420,000 active. Potency, µM (titrated, usually from 46.2 µM), for the others: top-dose activity change, negative = growth inhibition, hits mostly inhibitors. chicken DT40 Tdp1-/-;hTDP1 cells + 20 nM CPT, ATP luminescence, 48 h; also: potency is read from the fitted curve at half-maximal effect; nearly all actives have a fitted effect of over 55% in size
#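 Chicken DT40 Tdp1-/- cells complemented with human TDP1, 400 cells/well, exposed to compounds plus 20 nM camptothecin for at least 48 h at 37 C; viability read as ATP content by CellTiter-Glo luminescence.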
# TDP1 inh: qHTS Assay for Inhibitors of Tyrosyl-DNA Phosphodiesterase (TDP1); AID 485290, 2010; Potency, µM (top dose mostly 130 µM), without a hit: at the top dose activity change, negative = inhibition, usual class: inhibitors; 0.28% of 350,000 active; recombinant TDP1, AlphaScreen DNA substrate cleavage; also: potency is read from the fitted curve at half-maximal effect; nearly all actives have a fitted effect of over 40% in size
# Target sequence (Q9NUW8 whole entry, looked up): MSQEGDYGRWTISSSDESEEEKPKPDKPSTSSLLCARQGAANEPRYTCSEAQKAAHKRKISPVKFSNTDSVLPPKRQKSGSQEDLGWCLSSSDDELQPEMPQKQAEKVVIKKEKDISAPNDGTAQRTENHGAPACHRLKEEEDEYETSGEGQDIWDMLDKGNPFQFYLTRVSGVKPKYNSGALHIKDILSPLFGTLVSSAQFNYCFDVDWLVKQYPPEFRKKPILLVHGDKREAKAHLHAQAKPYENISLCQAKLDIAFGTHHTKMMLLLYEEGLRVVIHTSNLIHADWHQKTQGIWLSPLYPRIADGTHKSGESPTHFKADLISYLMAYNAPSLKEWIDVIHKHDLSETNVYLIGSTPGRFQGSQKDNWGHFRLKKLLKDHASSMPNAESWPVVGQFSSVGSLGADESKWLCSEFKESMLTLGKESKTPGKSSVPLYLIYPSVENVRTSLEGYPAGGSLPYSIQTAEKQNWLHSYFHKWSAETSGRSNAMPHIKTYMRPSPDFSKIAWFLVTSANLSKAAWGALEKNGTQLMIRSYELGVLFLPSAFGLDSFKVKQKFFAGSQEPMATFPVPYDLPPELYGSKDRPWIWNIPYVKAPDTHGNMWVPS
#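 E. coli-derived human Tdp1, 1 nM final. Cpd preinc 15 min RT; substrate 15 nM final, 5 min RT; AS bead mix 10 ug/ml final, 10 min RT. Signal loss = tyrosine-FITC cleavage. No-enzyme wells = max signal.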
# CtBP-E1A inh: qHTS Assay for Inhibitors of the CtBP/E1A Interaction | activity change, % (test concentration not listed) | AID 651724, 2012 | 0.49% of 340,000 active | AlphaScreen GST-E1A/His-CtBP binding, 1536-well; hits give low values | CtBP / adenovirus E1A interaction (AlphaScreen); in the data active = activity change below about -65%; inconclusive = mostly about -30% to -63%
#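 GST-E1A and His-tagged CtBP (125 nM each as 5X stock) were preincubated with pin-transferred compound for 2 h at 37 °C in the dark, then glutathione donor and nickel acceptor beads were added for 1 h before AlphaScreen reading.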
# TDP1 cell noCPT: qHTS for Inhibitors of human tyrosyl-DNA phosphodiesterase 1 (TDP1): qHTS in cells in absence of CPT. DT40 Tdp1-/- hTDP1 cells, no CPT, ATP luminescence, 48 h. Potency, µM (titrated, usually from 46.2 µM), inactives show at the highest dose activity change, negative = growth inhibition, usual class: inhibitors. 15% of 420,000 active. AID 686978, 2013; also: potency is read from the fitted curve at half-maximal effect; nearly all actives have a fitted effect of over 55% in size
#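 Luminescent ATP content (CellTiter-Glo) served as the growth readout. Knockout chicken DT40 cells expressing human TDP1 were exposed to compounds without camptothecin for a minimum 48 hr at 37 °C.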
# IL-1B inflam inh: qHTS for Inhibitors of Inflammasome Signaling: IL-1-beta AlphaLISA Primary Screen | THP-1 LPS/ATP IL-1B secretion, AlphaLISA, 16 h; hits give low values | 4.7% of 360,000 active | activity change, % at 57.5 µM; in the data active = activity change below about -50%; inconclusive = mostly about -30% to -49%
#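 THP-1 cells pretreated 1 hr with compounds (up to 57.5 uM final), then stimulated with LPS (250 ng/mL final) plus ATP (1.25 mM final); secreted IL-1B measured by AlphaLISA after 16 hr, decreased signal indicating inhibition.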
# Six1-Eya2 inh: qHTS Assay for Inhibitors of the Six1/Eya2 Interaction. activity change, % (concentration not given with the values). AlphaScreen GST-Six1/His-Eya2 binding, biochemical; hits give low values. 0.56% of 360,000 active. AID 651725, 2012. Homeobox protein SIX1 (Homo sapiens) + Protein phosphatase EYA2 (Homo sapiens), …; in the data active = activity change below about -65%; inconclusive = mostly about -30% to -63%
#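 Compounds are tested against tagged Six1 and Eya2 proteins bridged by glutathione donor and nickel acceptor beads; after a one-hour incubation at 37 °C without light, AlphaScreen emission is recorded.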
# Numbers without * were called inactive; ? = inconclusive; · = no result shown; ! = repeats disagree. Unless noted, calls follow the shape of the dose curve; as a rule, active = well fitted curve in the direction sought with a large enough effect; inconclusive = small, poorly fitted or top-dose-only effect, or another doubt; inactive = no such curve, though single readings can be large; an effect the other way counts as inactive or inconclusive. % is scaled to controls: 0 for no effect and ±100 for the full control effect.
SMILES,DT40 TDP1 CPT,TDP1 inh,CtBP-E1A inh,TDP1 cell noCPT,IL-1B inflam inh,Six1-Eya2 inh
Cc1cc(-n2c(/C=C/c3cccs3)nc3ccccc3c2=O)ccc1Br,14.6µM*,5.2%,·,23.1µM*,·,·
CN(CCS(=O)(=O)c1ccc(Cl)cc1)Cc1cccnc1,-29.6%,6.5%,9.5,?,?,2.7
CCOC(=O)c1c(N)n(Cc2ccco2)c2nc3ccccc3nc12,?,4.2%,-11.1,?,8.8,-10.3
O=C1NC(=O)N(c2ccccc2)C(=O)/C1=C/c1coc2ccc(O)cc2c1=O,23.1µM*,·,·,14.6µM*,-19.9,7.6
COCCCNC(=S)NNC(=O)c1ccc(C(C)(C)C)cc1,-6.7%,-1.2%,·,?,13.9,2.6
O=C1CC(=O)N(Cc2ccccc2)C(=O)N1Cc1ccccc1,-10.1%,·,18.9,-13.2%,-5.9,0.5
Nc1c(C(=O)NCc2ccco2)c2nc3ccccc3nc2n1Cc1ccccc1,16.4µM*,-2.5%,·,25.9µM*,?,3.7
C[C@H]1COc2cc(N3CCN(C)CC3)ccc2S(=O)(=O)N1,0.7%,·,-1.8,-13.0%,-15.2,10.7
O=C1CN=C(c2ccccc2Cl)c2cc(Cl)ccc2N1Cc1cccc(Cl)c1,20.6µM*,-0.9%,·,?,·,·
CN(C)c1ccc(NC(=O)CN2C(=O)CN=C(c3ccccc3)c3cc(Cl)ccc32)cc1,?,11.8%,-6.2,?,-61.6*,?
Cc1cccc(-n2c(/C=C/c3ccccn3)nc3ccccc3c2=O)c1,23.1µM*,-19.6%,2.3,?,-52.1*,-0.8
CN1[C@@H]2CC[C@H]1CC(OC(c1ccc(F)cc1)c1ccc(F)cc1)C2 (some centres undefined),6.68µM*,6.0%,·,9.44µM*,·,·
COC(=O)CN1C(=O)CN=C(c2ccccc2Cl)c2cc(Br)ccc21,-9.4%,8.6%,4.3,?,21.1,-0.6
Cc1c(C(=O)NCc2cccc(C(F)(F)F)c2)sc(=O)n1Cc1ccc(C(=O)N(C)C)cc1,?,·,0.9,14.6µM*,-15.9,-5.6
Cc1ccc(CN2C3CCCC2CC(NC(=O)Nc2cccc(F)c2)C3)cc1 (centres undefined),?,6.0%,-4.8,14.6µM*,-69.7*,-8.0
Cn1c(=O)cc(SCC(=O)N2CCC3(CC2)OCCO3)c2ccc(Cl)cc21,?,5.2%,?,-29.5%,?,?
CCOP(=O)(CCP(=O)(OCC)OCC)OCC.C[CH2][Sn]([Cl])([Cl])[CH2]C,0.731µM*,·,-17.4,0.82µM*,-99.9*,-3.7
O=c1c2ccccc2nc(Cc2cccc([N+](=O)[O-])c2)n1-c1ccc(O)cc1,?,4.1%,1.8,?,-13.2,0.1
Nc1ncnc2c1nc(Sc1ccc(Cl)cc1)n2[C@@H]1O[C@@H]2COP(O)(=S)O[C@H]2[C@H]1O (some centres undefined),·,5.6%,·,·,·,·
CC(C)c1ccc2[nH]c(O)c(N=NC(=O)c3cccc(S(=O)(=O)Nc4ccc(Cl)cc4)c3)c2c1,11.6µM*,-2.5%,-2.5,10.3µM*,-25.2,2.5
CCN1C[C@@]2(COC)C3[C@@H](OC)[C@H]4C1[C@@]3(C1C[C@]3(O)C(OC)[C@H](O)[C@@]4(OC(C)=O)C1[C@H]3OC(=O)c1ccccc1)[C@H](OC)C[C@H]2O (some centres undefined),·,3.1%,·,·,·,·
COC(/C(C)=C/C=C/C(C)=C/c1coc(C)n1)C(C)C1CC(O)C2(C)OC2C=CC(C)C2CC(CC(=O)O2)CC2OC2C(=O)O1 (centres undefined),0.116µM*,·,-3.7,0.0184µM*,29.5,8.3
CCOP(=O)(Oc1ccccc1)c1c([N+](=O)[O-])cc(C(F)(F)F)cc1[N+](=O)[O-] (centres undefined),-19.1%,·,-0.3,-30.0%,-3.0,5.6
Cc1nn(Cc2ccccc2Cl)c(C)c1C(=O)OCC(=O)N1CC(C)OC(C)C1 (centres undefined),-19.8%,2.7%,1.4,-26.0%,13.0,0.5
CC1CC[C@@]2(NC1)O[C@@H]1C[C@H]3C4CC=C5C[C@@H](O)CC[C@]5(C)C4CC[C@]3(C)[C@H]1[C@@H]2C (some centres undefined),11.8%,-2.4%,·,-24.1%,·,·
SMILES,DT40 TDP1 CPT,TDP1 inh,CtBP-E1A inh,TDP1 cell noCPT,IL-1B inflam inh,Six1-Eya2 inh
CCOP(=O)(OCC)C(Nc1cccc([N+](=O)[O-])c1)c1ccc(OC)cc1 (centres undefined),?,·,-12.7,13µM*,-13.1,-4.4
CCN1/C(=C\C=C\C2=[N+](CC)c3ccccc3C2(C)C)C(C)(C)c2ccccc21,0.092µM*,7.6%,?,0.146µM*,-98.1*,?
O=c1[nH]c2ccccc2n1CCCN1CCC(n2c(=O)[nH]c3cc(Cl)ccc32)CC1,?,5.5%,-8.1,23.7µM*!,?,-7.5
CC(C)c1ccc(C(=O)N2CCCC(c3cc(C(=O)Nc4ccccc4Cl)no3)C2)cc1 (centres undefined),14.6µM*,·,0.8,5.8µM*,36.3,0.4
C[C@@H]1CN([C@H](C)CO)C(=O)CCCn2nncc2CO[C@@H]1CN(C)C(=O)Oc1ccc2ccccc2c1,8.3%,·,-5.9,8.2µM*,-9.5,6.2
Cc1nn(CC(C)C)c(Cl)c1C(=O)NC1CCCC1,4.3%,·,-0.1,5.4%,-9.6,5.1
Cc1nc2ccccc2c(=O)n1-c1ccc(-c2ccccc2)cc1,?,·,3.3,?,4.5,10.9
CCOC(=O)c1c(/N=C/C2C(=O)NC(=O)NC2=O)sc2c1CCC2,10.5%,1.8%,-0.6,6.2%,-9.5,-0.7
c1ccc(CN2Cc3ccccc3-n3nncc3C2)nc1,-5.8%,·,-5.3,-20.5%,2.3,-17.9
C[C@]12CCC3C(CC[C@@H]4CC(=O)CC[C@]34C)C1CC[C@@H]2O (some centres undefined),-0.3%,0.1%,3.1,-24.9%,12.0,7.8
CC(=O)N1CCCc2cc(S(=O)(=O)N3CCCC(C(=O)Nc4cccc(F)c4)C3)ccc21 (centres undefined),?,6.9%,-3.1,?,2.1,2.9
CC1(C)CC2(CCO1)NCCN1C(=O)CSC12 (centres undefined),2.8%,5.1%,-2.2,-13.5%,0.7,11.2
CC(C(=O)OC1CC2CCC(C1)N2C)c1ccc(Br)cc1 (centres undefined),20.6µM*,7.3%,·,16.4µM*,·,·
COc1ccc(CC(=O)NC(=S)NNC(=O)COc2c(C)cccc2C)cc1,16.4µM*,5.3%,1.4,16.4µM*,21.8,-0.1

# Bioassay records deposited in PubChem BioAssay by National Center for Advancing Translational Sciences (NCATS).
